Measurements as given in PubChem BioAssay (Tox21).
Records with an inconclusive call do not appear. Where a call stands in place of a potency, no number is given. The source made the active and inactive calls. Calls follow the shape of the dose curve; as a rule, active = well fitted inhibition curve with a large enough effect in the repeat runs; inconclusive = weak or mixed curves; inactive = no such curve, though single readings can be large or run the other way.

The molecules below were run against Cytochrome P450 2D6 (Homo sapiens) (UniProt P10635) (assay: Cytochrome P450 Family 2 Subfamily D Member 6 (CYP2D6) small molecule antagonists: luciferase reporter qHTS assay (AID 1671196; also: nearly all actives have a fitted effect of over 50% in size)). Conditions: P450-Glo CYP2D6 enzyme assay, luciferin luminescence, 1 h; series mostly up to 115 µM.
Method in brief: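 Read-out is luminescence from luciferin formed by CYP2D6 turnover of a proluciferin substrate, recorded as relative luminescence units. Reactions ran 1 h at room temperature after NADPH regeneration solution was added.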
Potency is read from the fitted curve at half-maximal effect.

Sequence of Cytochrome P450 2D6 (Homo sapiens) (P10635 whole entry, looked up): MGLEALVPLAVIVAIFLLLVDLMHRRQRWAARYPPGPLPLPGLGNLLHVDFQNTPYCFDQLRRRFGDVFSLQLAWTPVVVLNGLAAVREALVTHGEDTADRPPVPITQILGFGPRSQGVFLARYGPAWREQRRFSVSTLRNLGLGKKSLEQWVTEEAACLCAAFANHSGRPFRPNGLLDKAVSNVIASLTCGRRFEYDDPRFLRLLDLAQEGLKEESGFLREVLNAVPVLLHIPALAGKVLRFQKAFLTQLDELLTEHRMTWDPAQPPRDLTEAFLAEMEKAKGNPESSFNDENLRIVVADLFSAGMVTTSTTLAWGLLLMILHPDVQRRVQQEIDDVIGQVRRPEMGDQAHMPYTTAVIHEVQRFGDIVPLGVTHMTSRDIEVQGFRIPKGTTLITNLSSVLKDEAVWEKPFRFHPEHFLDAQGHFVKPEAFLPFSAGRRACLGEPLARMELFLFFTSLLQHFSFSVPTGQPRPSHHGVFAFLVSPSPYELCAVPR

SMILES | Potency
CC(=O)N/N=C/c1ccc([N+](=O)[O-])o1 | inactive
CC1(CN2CCC(n3c(=O)[nH]c4ccccc43)CC2)OCc2ccccc2-n2cccc21 (stereo not given) | 2.45 µM (active)
COC(=O)c1nc(Cl)c(Cl)nc1N | inactive
CC(O)c1ccccc1 (stereo not given) | inactive
CCC1CO1 (stereo not given) | inactive
C=CC(C)(CCC=C(C)C)OC(=O)CC(C)C (stereo not given) | inactive
COc1cc(Nc2c(C#N)cnc3cc(OCCCN4CCN(C)CC4)c(OC)cc23)c(Cl)cc1Cl | inactive
c1cc(N(CC2CO2)CC2CO2)ccc1Cc1ccc(N(CC2CO2)CC2CO2)cc1 (stereo not given) | inactive
CC1=C(Br)C(=O)C(Br)=C/C1=C(/c1ccccc1S(=O)(=O)O)c1cc(Br)c(O)c(Br)c1C | 21.6 µM (active)
C=CC(=O)[O-].C=CC(=O)[O-].[Zn+2] | 34.8 µM (active)
N#[N+]c1ccc2c(S(=O)(=O)[O-])cccc2c1O | 31.7 µM (active)
CCCCC(CC)CN (stereo not given) | 36.2 µM (active)
C[C@H]1C[C@H](O)c2ccsc2S1(=O)=O | inactive
CCC(C)COC(=O)CC(C)C (stereo not given) | inactive
N#CCCN(CCO)CCO | inactive
N#CCc1ccc(Cl)cc1Cl | inactive
CCOC(=O)/C=C/C(=O)OCC | inactive
CCCCCCC(C)(C)C(=O)O | inactive
C=C(C)CCCC(C)CCO (stereo not given) | inactive
c1ccc2c(c1)CCc1ccccc1N2 | inactive

SMILES | Potency
CCc1ccccc1 | inactive
CCOC(=O)[C@H](CCc1ccccc1)N[C@@H](C)C(=O)N(CC(=O)O)C1Cc2ccccc2C1 | inactive
CCCC(=O)C(=O)O | 35.6 µM (active)
CCC(OCCCOC)OC(C)=O (stereo not given) | inactive
Cc1cc(C)c(N)cc1C | 22.4 µM (active)
CN1C(C(=O)Nc2ccccn2)=C(O)c2sccc2S1(=O)=O | inactive
NC(=O)c1ccncc1 | inactive
COC(=O)CCS | inactive
CC(C)(c1ccccc1)c1ccccc1 | 58.8 µM (active)
O=C(OC(=O)c1ccccc1)c1ccccc1 | inactive
CCCC(C(=O)OCCN(CC)CC)(c1ccccc1)c1ccccc1 | 0.275 µM (active)
Cc1cscn1 | inactive
CCCCCC#CC(=O)OC | inactive
O=[N+]([O-])c1cc(C2CCCCC2)c(O)c([N+](=O)[O-])c1 | 31.6 µM (active)
O=C(O)C[C@H](NC(=O)OCc1ccccc1)C(=O)O | inactive
CC1(C)S[C@@H]2[C@H](NC(=O)C(c3ccccc3)S(=O)(=O)O)C(=O)N2[C@H]1C(=O)O (stereo not given in full) | inactive
COC(=O)CS | inactive
Nc1ccc(N=Nc2ccccc2)c(N)c1 | 2.2 µM (active)
Cc1ccco1 | 34.8 µM (active)
C[C@]12CC[C@@H]3c4ccc(O)cc4CC[C@H]3[C@@H]1CC[C@@H]2OC(=O)CCC1CCCC1 | inactive
